Holding throughout (assay): glycan array binding signal (z-score within array); higher = stronger binding
Common to all, as to settings: glycan notation: IUPAC condensed, linker removed

Test [1] has as its target Fuc(a1-2)[Gal(a1-3)]Gal(b1-4)Glc. Summed up:
(§1)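 Glycan array data were curated from 3228 arrays in the Consortium for Functional Glycomics database and kept only where the protein sequence was available. Glycan names were converted to IUPAC-condensed notation, and columns mapping to the same glycan were averaged. The binding signal is a within-array Z-score, averaged across arrays of the same protein sequence at different concentrations or buffers and across linkers. Negative Z-scores can be read as non-binding.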

Test [2] deals with Fuc(a1-2)[GalNAc(a1-3)]Gal. A digest of the protocol: as §1
Test [3] deals with Fuc(a1-2)[GalNAc(a1-3)]Gal(b1-4)Glc. Summed up: as §1
Test [4] has as its target Fuc(a1-2)[GalNAc(a1-3)]Gal(b1-4)GlcNAc. A digest of the protocol:
as §1

Test [5] addresses Fuc(a1-2)[GalNAc(a1-3)]Gal(b1-4)[Fuc(a1-3)]GlcNAc. Summed up: as §1
In test [6] the target is Fuc(a1-2)[GalNAc(a1-4)]Gal(b1-4)GlcNAc. A digest of the protocol: as §1
The target of test [7] is Fuc(a1-3)[Gal(b1-4)]GlcNAc(b1-2)Man(a1-3)[Fuc(a1-3)[Gal(b1-4)]GlcNAc(b1-2)Man(a1-6)]Man(b1-4)GlcNAc(b1-4)GlcNAc. A digest of the protocol:
as §1

The target of test [8] is Fuc(a1-3)[Gal(b1-4)]GlcNAc(b1-4)Gal(b1-4)[Fuc(a1-3)]GlcNAc(b1-4)Gal(b1-4)[Fuc(a1-3)]GlcNAc. A digest of the protocol: as §1
Another test addresses Fuc(b1-3)GlcNAc. Summed up: as §1
In a further test the target is GlcA(b1-3)Gal. A digest of the protocol: as §1
For another test, the target named is GlcNAc(b1-6)GalNAc. Summed up: as §1
The target of the next test is GlcNAc3Prop(b1-4)GlcNAc. A digest of the protocol: as §1
In another test the target is Man(b1-4)GlcNAc. A digest of the protocol:
as §1

The target in test [9] is Neu5Ac(a2-3)Gal(b1-4)[Fuc(a1-3)]GlcNAc(b1-3)Gal(b1-4)[Fuc(a1-3)]GlcNAc(b1-3)Gal(b1-4)[Fuc(a1-3)]GlcNAc. A digest of the protocol: as §1
Test [10] deals with Neu5Ac(a2-8)Neu5Ac(a2-8)Neu5Ac. Summed up: as §1
A further test has as its target Neu5Gc(a2-3)Gal(b1-4)Glc. Summed up: as §1
Test [11] deals with Fuc(a1-3)[Gal(b1-4)]GlcNAc. Summed up:
as §1

A further test deals with Gal(a1-6)Glc. A digest of the protocol: as §1
The target of a further test is Gal(b1-3)Gal. A digest of the protocol: as §1
The target in test [12] is Gal(b1-3)GalNAc(b1-3)Gal(b1-4)GlcNAc. A digest of the protocol:
as §1

The target in test [13] is Gal(b1-3)GalNAc(b1-4)[Neu5Ac(a2-3)]Gal(b1-4)Glc. A digest of the protocol:
as §1

Test [14] has as its target Gal(b1-4)GlcNAc(b1-6)[Gal(b1-3)]GalNAc. A digest of the protocol:
as §1

For another test, the target named is Gal3S(b1-3)GalNAc. A digest of the protocol:
as §1

A further test addresses Gal3S(b1-4)Glc. Summed up:
as §1

The target of the next test is Gal3S(b1-4)Glc6S. A digest of the protocol: as §1
Test [15] addresses GalNAc(b1-3)Gal(a1-4)Gal(b1-4)GlcNAc. Summed up: as §1
In the next test the target is GalNAc(b1-4)GlcNAc. Summed up:
as §1

Test [16] concerns the target Man(a1-2)Man(a1-3)[Man(a1-3)[Man(a1-6)]Man(a1-6)]Man(b1-4)GlcNAc(b1-4)GlcNAc. Summed up:
as §1

Test [17] deals with Man(a1-3)[Man(a1-6)]Man(a1-6)[Man(a1-3)]Man(b1-4)GlcNAc(b1-4)GlcNAc. A digest of the protocol:
as §1

Test [18] addresses Neu5Ac(a2-3)Gal(b1-3)GalNAc(b1-3)Gal(a1-4)Gal(b1-4)Glc. A digest of the protocol:
as §1

Test [19] deals with Neu5Ac(a2-3)Gal(b1-3)[Neu5Ac(a2-6)]GalNAc. A digest of the protocol: as §1
The target of the next test is Neu5Ac(a2-3)Gal(b1-4)Glc. Summed up: as §1
The target of test [20] is Neu5Ac(a2-3)Gal(b1-4)GlcNAc6S. Summed up:
as §1

The next test deals with Neu5Ac(a2-3)GalNAc. A digest of the protocol:
as §1

In test [21] the target is Neu5Ac9Ac(a2-6)Gal(b1-4)GlcNAc. A digest of the protocol: as §1

This excerpt belongs to a sample that is enriched for the strongest signals.

B1: GH98CBM (Clostridium perfringens) (protein)
chain: EVYALEESRDVYLSDLDWLNATHGDDTKSKIVQKNHPFTPGNNNQSTKISLKMEDGSISEFEKGLGTIAGSPSTITYDISGAGVTKFFSYLGIDRSANPINEQYAKVDKIEVVVDGKVIYSTINQFPNGLTYETPAIKVDLNIPENAKRLQLKSYAGEKTWGDEVVYADAKFTAKGDFVN
For B1, the “glycan array binding signal (z-score)” value in test [1] was 2.19; in test [2], 4.81; in test [3] it was 6.66; in [4], 8.52; in [5] it was 5.47; in test [6], -0.209. The “glycan array binding signal (z-score)” value in [7] is 0.041; in test [8], -0.235; with Fuc(b1-3)GlcNAc, 0.118; with GlcA(b1-3)Gal, -0.196; with GlcNAc(b1-6)GalNAc, -0.22; in the test with GlcNAc3Prop(b1-4)GlcNAc, -0.189. The “glycan array binding signal (z-score)” value in the test with Man(b1-4)GlcNAc was -0.183; in test [9], -0.233; in test [10], -0.247; with Neu5Gc(a2-3)Gal(b1-4)Glc it was -0.107.

B2: EcCDA (Encephalitazoon cuniculi), Q8SU65 (protein)
chain: MLLCLLYFTSSWCSGSDVPDVCTNSGMIAINFVDGPVRGVTDRILNTLDELGVKATFSFTVNQKAVGNVGQLYRRAVEEGHNVALRVDPSMDEGYQCLSQDALENNVDREIDTIDGLSGTEIRYAAVPICNGQVNSEMYNILTERGVLPVGYTFCPYDYDDPVGEFESMIEGSDPKHHSFIILMHDGQEADTSRLENMVKIGKDKGYRFVNMDECLQGYKGAPGDPELSLRGKGVESIGKGFLPFFLMMLVRLL
As for B2, the “glycan array binding signal (z-score)” value in test [1] is 2.96; in [11], -0.055; with Gal(a1-6)Glc, 3.02; with Gal(b1-3)Gal it was -0.337; in test [12] it was -0.363; in [13], -0.234. Besides, the “glycan array binding signal (z-score)” value in test [14] is -0.1; in the test with Gal3S(b1-3)GalNAc, 0.115; in the test with Gal3S(b1-4)Glc it was 0.022; with Gal3S(b1-4)Glc6S, 5.58; in [15] it was 1.6; with GalNAc(b1-4)GlcNAc, -0.289. Further, the “glycan array binding signal (z-score)” value in test [16] is -0.2; in [17], -0.34; in [18], -0.476; in test [19], -0.318; in the test with Neu5Ac(a2-3)Gal(b1-4)Glc it was -0.322; in [20] it was -0.284. Further, the “glycan array binding signal (z-score)” value in the test with Neu5Ac(a2-3)GalNAc is 0.071; in [21] it was 4.58.

(Values after the supplement of paper PMC8728848.)
